# Assay results taken from the supplement of paper PMC4466140.
# Biological target: AgAbp1
# Test: SPOT peptide array binding signal intensity (averaged, normalized) (arbitrary units (background-subtracted, floor 0; scale differs between SH3 domains)); higher = stronger binding of the SH3 domain to the peptide
# Protocol: (§1)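 GST-tagged SH3 domains from S. cerevisiae (Sc), A. gossypii (Ag), C. albicans (Ca) and S. pombe (Sp) were incubated at 10 ug/ml overnight at 4 C on cellulose SPOT membranes carrying 292 synthetic 15-mer peptides mined from the S. cerevisiae proteome (cysteines replaced by serines). Binding was detected with anti-GST antibody, HRP secondary and chemiluminescence, quantified with Genespotter, and reported as normalized spot intensities averaged over biological replicates.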
row,Binder,SPOT peptide array binding signal intensity
1,QTMRQAPKRPDADVA,17

# Biological target: AgBbc1
# Test: as above
# Protocol: as §1
row,Binder,SPOT peptide array binding signal intensity
1,QTMRQAPKRPDADVA,170

# Biological target: AgBem1-D1
# Test: as above
# Protocol: as §1
row,Binder,SPOT peptide array binding signal intensity
1,QTMRQAPKRPDADVA,369

# Biological target: AgBzz1-D1
# Test: as above
# Protocol: as §1
row,Binder,SPOT peptide array binding signal intensity
1,QTMRQAPKRPDADVA,11

# Biological target: AgBzz1-D2
# Test: as above
# Protocol: as §1
row,Binder,SPOT peptide array binding signal intensity
1,QTMRQAPKRPDADVA,10

# Biological target: AgCyk3
# Test: as above
# Protocol: as §1
row,Binder,SPOT peptide array binding signal intensity
1,QTMRQAPKRPDADVA,≤ 0

# Biological target: AgFus1
# Test: as above
# Protocol: as §1
row,Binder,SPOT peptide array binding signal intensity
1,QTMRQAPKRPDADVA,728

# Biological target: AgHof1
# Test: as above
# Protocol: as §1
row,Binder,SPOT peptide array binding signal intensity
1,QTMRQAPKRPDADVA,9

# Biological target: AgHse1
# Test: as above
# Protocol: as §1
row,Binder,SPOT peptide array binding signal intensity
1,QTMRQAPKRPDADVA,132

# Biological target: AgLsb1
# Test: as above
# Protocol: as §1
row,Binder,SPOT peptide array binding signal intensity
1,QTMRQAPKRPDADVA,48.8

# Biological target: AgLsb4
# Test: as above
# Protocol: as §1
row,Binder,SPOT peptide array binding signal intensity
1,QTMRQAPKRPDADVA,36

# Biological target: AgMyo5
# Test: as above
# Protocol: as §1
row,Binder,SPOT peptide array binding signal intensity
1,QTMRQAPKRPDADVA,18.8

# Biological target: AgNbp2
# Test: as above
# Protocol: as §1
row,Binder,SPOT peptide array binding signal intensity
1,QTMRQAPKRPDADVA,2740

# Biological target: AgRvs167
# Test: as above
# Protocol: as §1
row,Binder,SPOT peptide array binding signal intensity
1,QTMRQAPKRPDADVA,20.3

# Biological target: AgSho1
# Test: as above
# Protocol: as §1
row,Binder,SPOT peptide array binding signal intensity
1,QTMRQAPKRPDADVA,684

# Biological target: AgSla1-D1-D2
# Test: as above
# Protocol: as §1
row,Binder,SPOT peptide array binding signal intensity
1,QTMRQAPKRPDADVA,9

# Biological target: AgSla1-D3
# Test: as above
# Protocol: as §1
row,Binder,SPOT peptide array binding signal intensity
1,QTMRQAPKRPDADVA,14.8

# Biological target: CaAbp1-D1
# Test: as above
# Protocol: as §1
row,Binder,SPOT peptide array binding signal intensity
1,QTMRQAPKRPDADVA,144

# Biological target: CaAbp1-D2
# Test: as above
# Protocol: as §1
row,Binder,SPOT peptide array binding signal intensity
1,QTMRQAPKRPDADVA,292

# Biological target: CaBbc1
# Test: as above
# Protocol: as §1
row,Binder,SPOT peptide array binding signal intensity
1,QTMRQAPKRPDADVA,942

# Biological target: CaBem1-D1
# Test: as above
# Protocol: as §1
row,Binder,SPOT peptide array binding signal intensity
1,QTMRQAPKRPDADVA,565

# Biological target: CaBzz1-D1
# Test: as above
# Protocol: as §1
row,Binder,SPOT peptide array binding signal intensity
1,QTMRQAPKRPDADVA,458

# Biological target: CaBzz1-D2
# Test: as above
# Protocol: as §1
row,Binder,SPOT peptide array binding signal intensity
1,QTMRQAPKRPDADVA,286

# Biological target: CaCyk3
# Test: as above
# Protocol: as §1
row,Binder,SPOT peptide array binding signal intensity
1,QTMRQAPKRPDADVA,35

# Biological target: CaFus1
# Test: as above
# Protocol: as §1
row,Binder,SPOT peptide array binding signal intensity
1,QTMRQAPKRPDADVA,1110

# Biological target: CaHof1
# Test: as above
# Protocol: as §1
row,Binder,SPOT peptide array binding signal intensity
1,QTMRQAPKRPDADVA,1

# Biological target: CaHse1
# Test: as above
# Protocol: as §1
row,Binder,SPOT peptide array binding signal intensity
1,QTMRQAPKRPDADVA,146

# Biological target: CaLsb1
# Test: as above
# Protocol: as §1
row,Binder,SPOT peptide array binding signal intensity
1,QTMRQAPKRPDADVA,18.2

# Biological target: CaLsb4
# Test: as above
# Protocol: as §1
row,Binder,SPOT peptide array binding signal intensity
1,QTMRQAPKRPDADVA,910

# Biological target: CaMyo5
# Test: as above
# Protocol: as §1
row,Binder,SPOT peptide array binding signal intensity
1,QTMRQAPKRPDADVA,56.2
